Experimental findings from publication PMC5540273 (PLoS ONE, 2017) are described below.

Structures are written as SMILES.
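Also: KINOMEscan kinase panel screen.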

In the assay the test system is FES. The following applies: concentration: 1 μM, replicates: in singlicate; n = 1.
Consider `Nc1ncnc2c1ncn2-c1ccc(Cl)cc1` [AH2635], for which the “%Inh” value came to 0%.
In the case of `Nc1nc(-c2ccccc2F)c(-c2ccnc3ccccc23)s1` [GW560459], the “%Inh” value was determined as 0%.
Turning to `COc1cc2ncn(-c3cc(OCc4ccc(S(C)(=O)=O)cc4)c(C(N)=O)s3)c2cc1OC` [GW869979], the “%Inh” value worked out at 0%.
For `CCC(=O)c1c(-c2ccccc2)c2cc(Cl)ccc2c(=O)n1Cc1cc(C(=O)NC2CC2)n(C)n1`, the “%Inh” value was found to be 22%.
As to `Nc1n[nH]c2nnc(-c3ccccc3)c(-c3ccccc3)c12` [GW554060], the “%Inh” value is on record as 0%.
On to `OCCCNc1nccc(-c2c(-c3cccc(C(F)(F)F)c3)nn3cc(C(F)(F)F)ccc23)n1` [GW630813], for which the “%Inh” value is recorded as 0%.
As for `O=C(NCCNc1ccnc(Nc2ccc(F)cc2)n1)Nc1ccc2c(c1)OCO2` [GSK1379882], the figure is 0%; as for `CCC(=O)c1c(-c2ccccc2)c2cc(Cl)ccc2c(=O)n1Cc1cc(S(C)(=O)=O)n(CCC(C)(C)O)n1`, 5%.
Consider `FC(F)(F)c1ccc(-c2ncn(CCCN3CCOCC3)c2-c2ccncc2)cc1` [SB-217780], for which the “%Inh” value amounted to 4%.
To `COC(=O)c1c(-c2ccccc2)c2cc(Br)ccc2c(=O)n1Cc1ccc(S(C)(=O)=O)cc1` belongs 20%; to `CCCNC(=O)Nc1ccc(Oc2ncnc3ccn(C)c23)cc1`, 0%; to `CCn1c(-c2ccoc2)nc2cnccc21` [SB-733887], 0%.
As to `CCn1c(-c2nonc2N)nc2ccccc21` [SB-693162/GW549034], the “%Inh” value worked out at 0%.
For the compound `Cc1nc(N(C)[C@H]2CN(C(=O)CC#N)CC[C@H]2C)c2cc[nH]c2n1`, the “%Inh” value is 9%.
To `CCC(=O)c1c(-c2ccccc2)c2cc(Cl)ccc2c(=O)n1Cc1ccc(C(=O)O)cc1` belongs 5%.
Take `COc1ccc(Nc2nccc(N3CCC(NS(=O)(=O)c4ccc(NC(C)=O)cc4)C3)n2)cc1` (stereo not shown) [GSK1379729]: the “%Inh” value was found to be 5%.
For `CCc1nc(-c2cccc(C)c2)c(-c2ccncc2)s1`, the “%Inh” value stood at 0%.
As for `COc1cc(Nc2ccnc3ccc(C(F)(F)F)cc23)cc(OC)c1OC` [GW577382], the figure is 2%; as for `COc1ccc(-c2cc3c(C)nc(N)nc3n([C@H]3CC[C@H](O)CC3)c2=O)cn1`, 0%; as for `Cc1ccc(-c2ccc3c(ccc4sc5c(c43)NC[C@@H](C)N=C5N(C)C)n2)cn1`, 0%.
Take `Cc1nnc(-c2ccc(C)c(-c3ccc(C(=O)O)cc3)c2)o1` [GW608005]: the “%Inh” value was found to be 0%.
Take `COC(=O)c1c(-c2ccccc2)c2cc(C)ccc2c(=O)n1Cc1ccccc1`: the “%Inh” value was found to be 0%.
Take `COc1cccc(C2=C(Nc3cccc(C(=O)O)c3)C(=O)NC2=O)c1` [SB-390770]: the “%Inh” value is 0%.
To `Fc1cccc(CSc2nnc(-c3ccc4c(c3)CCO4)o2)c1` belongs 0%; to `Cc1cccc(-c2cc(-c3c[nH]nc3-c3ccccn3)ccn2)c1` [GW679395], 0%; to `CN(C)c1cc(-c2ccc3c(N)n[nH]c3c2)nc(N)n1` [GSK2219329], 0%.
Consider `Cn1c(=O)c(F)c(Nc2ccc(I)cc2F)c2c(=O)n(OC[C@H](O)CO)cnc21`, for which the “%Inh” value was found to be 9%.
As for `Cc1nnc(-c2ccc3ncn(-c4ccc(S(C)=O)cc4)c3c2)o1` (stereo not shown), the figure is 20%; as for `CCC(=O)c1c(-c2ccccc2)c2cc(Cl)ccc2c(=O)n1Cc1cc(S(C)(=O)=O)n(CC(N)=O)n1`, 0%; as for `COc1cccc(-n2cnc3c(N)ncnc32)c1` [SKF-97416], 4%.
For `CCCC(=O)Nc1n[nH]c2ncc(-c3cccc4ccccc34)cc12` [SB-642057], the “%Inh” value is reported as 0%.
For the compound `CN1C(=O)C(Nc2cc(Cl)c(O)c(Cl)c2)=C(c2ccc(Cl)cc2)C1=O` [SB-404321], the “%Inh” value is 0%.
On to `Nc1nccc2scc(-c3ccc4c(c3)CCN4C(=O)Cc3ccccc3)c12` [GSK2576924], for which the “%Inh” value is on record as 0%.
As for `CCc1ccc(-c2ccc3c(c2)-c2nn(C)cc2S(=O)(=O)N3C)cc1`, the figure is 0%.
For `O=C(NCc1cccs1)c1cc(C(=O)c2c(Cl)cccc2Cl)c[nH]1` [GW823670], the “%Inh” value worked out at 0%.
In the case of `COC(=O)c1c(-c2ccccc2)c2cc(Br)ccc2c(=O)n1Cc1ccc(NC(=O)CCC(=O)O)cc1`, the “%Inh” value is reported as 9%.
Take `COc1ccc(CNC(=O)NC2CCN(c3ccnc(Nc4ccc(F)cc4)n3)C2)cc1` (stereo not shown) [GSK1379706]: the “%Inh” value was found to be 0%.
